Screening results: PubChem BioAssay, National Center for Advancing Translational Sciences (NCATS)
This is a sample that favours compounds with a hit; in the whole collection about 18% have one here.
CtBP-E1A inh: CtBP/E1A binding inhibition | activity change, % (no concentration beside the values) | actives 0.49% (n = 340,000) | AlphaScreen GST-E1A/His-CtBP binding, 1536-well; hits give low values; in the data active = activity change below about -65%; inconclusive = mostly about -30% to -63%
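Steps: dispense buffer (Tris pH 8.0, NaCl 300 mM, TCEP 1 mM, BSA, Tween 20); add 5X protein mix (GST-E1A, His-CtBP, 125 nM each); pin 23 nL compound; 2 h at 37 °C, dark; add 5X beads (50 ug/mL); 1 h; read.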
IL-1B inflam inh: blocks inflammasome-driven IL-1 beta release. THP-1 LPS/ATP IL-1B secretion, AlphaLISA, 16 h; hits give low values. activity change, % at 57.5 µM. actives 4.7% (n = 360,000). AID 743279; in the data active = activity change below about -50%; inconclusive = mostly about -30% to -49%
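Secreted IL-1B measured by AlphaLISA bead assay after 16 h compound exposure of THP-1 cells; compounds (final up to 57.5 uM) added 1 h before LPS (250 ng/mL) and ATP (1.25 mM) stimulation; lower signal means less secretion.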
DT40 TDP1 CPT: growth inhibition of DT40 Tdp1-/-;hTDP1 cells with camptothecin (screen for TDP1 inhibitors); chicken DT40 Tdp1-/-;hTDP1 cells + 20 nM CPT, ATP luminescence, 48 h; Potency, µM (doses to about 46.2 µM), inactives show top-dose activity change, negative = growth inhibition, usual class: inhibitors; actives 12% (n = 420,000); AID 686979; note: potency is the fitted concentration of half-maximal effect; nearly all actives have a fitted effect of over 55% in size
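Chicken DT40 Tdp1-/- cells stably complemented with human TDP1 were seeded at 400 cells/well in medium containing 20 nM camptothecin, exposed to pin-transferred compounds, and grown at 37 °C for at least 48 hr. Viability was read as ATP luminescence.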
TDP1 cell noCPT: qHTS for Inhibitors of human tyrosyl-DNA phosphodiesterase 1 (TDP1): qHTS in cells in absence of CPT. DT40 Tdp1-/- hTDP1 cells, no CPT, ATP luminescence, 48 h. Potency, µM (series often up to 46.2 µM), for the others: at the highest dose activity change, negative = growth inhibition, hits mostly inhibitors. actives 15% (n = 420,000). AID 686978, 2013; note: potency is the fitted concentration of half-maximal effect; nearly all actives have a fitted effect of over 55% in size
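Cells were dispensed at 400 per well, compounds added by pin tool, plates incubated ≥48 hr at 37 °C, then CellTiter-Glo added for 30 min at room temperature before luminescence reading. Line: DT40 Tdp1-/- complemented with hTDP1; camptothecin omitted.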
TDP1 block: inhibitors of human tyrosyl-DNA phosphodiesterase TDP1; Q9NUW8; recombinant TDP1, AlphaScreen DNA substrate cleavage; Potency, µM (doses to about 130 µM), for inactives: at the top dose activity change, negative = inhibition, usual class: inhibitors; actives 0.28% (n = 350,000); note: potency is the fitted concentration of half-maximal effect; nearly all actives have a fitted effect of over 40% in size
Target sequence (Q9NUW8 whole entry, looked up): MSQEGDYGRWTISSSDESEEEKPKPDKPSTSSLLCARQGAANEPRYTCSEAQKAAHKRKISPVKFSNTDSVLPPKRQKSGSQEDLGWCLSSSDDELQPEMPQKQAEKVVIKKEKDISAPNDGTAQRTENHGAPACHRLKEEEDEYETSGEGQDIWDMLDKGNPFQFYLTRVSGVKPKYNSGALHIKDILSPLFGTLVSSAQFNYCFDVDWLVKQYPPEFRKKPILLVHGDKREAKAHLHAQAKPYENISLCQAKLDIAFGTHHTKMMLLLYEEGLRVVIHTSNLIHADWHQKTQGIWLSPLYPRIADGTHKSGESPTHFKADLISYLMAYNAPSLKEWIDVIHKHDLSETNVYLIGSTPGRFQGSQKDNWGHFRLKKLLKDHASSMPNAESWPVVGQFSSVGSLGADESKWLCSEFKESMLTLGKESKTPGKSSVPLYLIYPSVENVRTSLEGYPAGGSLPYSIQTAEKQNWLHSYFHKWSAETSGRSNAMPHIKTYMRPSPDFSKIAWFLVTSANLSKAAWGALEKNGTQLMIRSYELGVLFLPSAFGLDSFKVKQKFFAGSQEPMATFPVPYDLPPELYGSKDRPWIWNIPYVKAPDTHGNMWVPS
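Here, a 5' biotin and 3' phosphotyrosine-FITC DNA oligonucleotide reports Tdp1 activity: intact substrate bridges AlphaScreen beads, while cleavage leaves a 3' phosphate and drops signal. All incubations at room temperature.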
Six1-Eya2 inh: Six1/Eya2 interaction inhibition. AlphaScreen GST-Six1/His-Eya2 binding, biochemical; hits give low values. activity change, % (test concentration not listed). actives 0.56% (n = 360,000). AID 651725; in the data active = activity change below about -65%; inconclusive = mostly about -30% to -63%
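Homogeneous AlphaScreen proximity assay pairing GST-Six1 with His-tagged Eya2 (added as 5X mix: 250 nM and 500 nM) in 50 mM Tris pH 8.0, 300 mM NaCl, 1 mM TCEP. Glutathione donor and nickel acceptor beads; 1 h, 37 °C, dark.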
Active calls of the source: *; [ ] = remark or other dose. Unless noted, calls come from the whole dose curve; as a rule, active = well fitted curve in the direction sought with a large enough effect; inconclusive = small, poorly fitted or top-dose-only effect, or another doubt; inactive = no such curve, though single readings can be large; an effect the other way counts as inactive or inconclusive. % is set by controls: 0 for no effect and ±100 for the full control effect.

Cc1cc(NC(=O)CSc2nc(C3CC3)nc3sc4c(c23)CCC(C)C4)no1 (stereo not given) was read as CtBP-E1A inh 7, IL-1B inflam inh 24, DT40 TDP1 CPT 16µM*, TDP1 cell noCPT 18µM* and Six1-Eya2 inh 0.
For CC(C)CN(C(=O)COc1ccc(C(C)(C)C)cc1)C1CCS(=O)(=O)C1 (stereo not given) the results were CtBP-E1A inh 2, IL-1B inflam inh 12, DT40 TDP1 CPT -29%, TDP1 cell noCPT 23µM*, TDP1 block -5%[0.505 µM] and Six1-Eya2 inh 1.
For O=C(Nc1ccc([N+](=O)[O-])cc1)Nc1ccon1 the results were CtBP-E1A inh -6, IL-1B inflam inh 0, DT40 TDP1 CPT 0.41µM*, TDP1 cell noCPT 0.33µM*, TDP1 block -4% and Six1-Eya2 inh -8.
Screening Cc1sc2c(=O)n3c(nc2c1C(=O)NCCCN1CCOCC1)CCCCC3 returned CtBP-E1A inh 1, IL-1B inflam inh -6, DT40 TDP1 CPT -17%, TDP1 cell noCPT inconclusive, TDP1 block 6% and Six1-Eya2 inh -4.
`Cc1cc(-c2nc3ncccc3o2)ccc1NC(=O)COc1ccc(C(C)(C)C)cc1` gave DT40 TDP1 CPT 18µM*, TDP1 cell noCPT 16µM* and TDP1 block -1%.
O=C(/C=C/Nc1ccc(Br)cc1F)c1ccco1 was read as CtBP-E1A inh -12, IL-1B inflam inh -9, DT40 TDP1 CPT -4%, TDP1 cell noCPT inconclusive, TDP1 block -10% and Six1-Eya2 inh 1.
For CCc1cccc(CC)c1NC(=O)CN1C2CCCC1CC(NC(=O)Nc1cccc(OC)c1)C2 (stereo not given) the results were CtBP-E1A inh -12, IL-1B inflam inh inconclusive, DT40 TDP1 CPT 18µM*, TDP1 cell noCPT inconclusive, TDP1 block -3% and Six1-Eya2 inh -19.
`CC1Cc2cc(/C=C3/SC(=S)NC3=O)ccc2O1` (stereo not given) gave CtBP-E1A inh -24, IL-1B inflam inh 18, DT40 TDP1 CPT 0%, TDP1 cell noCPT 18µM* and Six1-Eya2 inh -18.
Cc1cccnc1CCNC(=O)CCc1nnc(CCc2ccccc2)o1 was read as CtBP-E1A inh 2, IL-1B inflam inh 9, DT40 TDP1 CPT -2%, TDP1 cell noCPT -19%, TDP1 block 3% and Six1-Eya2 inh 3.
Screening CN1CC[C@]2(CCN3CCc4c(oc5ccccc45)[C@@H]3C2)N(C)C1=O returned CtBP-E1A inh 5, IL-1B inflam inh 25, DT40 TDP1 CPT inconclusive, TDP1 cell noCPT 18µM* and Six1-Eya2 inh 5.
COc1ccccc1-c1cc(C(=O)N2CCOCC2)no1 was read as CtBP-E1A inh 5, IL-1B inflam inh -12, DT40 TDP1 CPT 11%, TDP1 cell noCPT 18% and Six1-Eya2 inh 9.
For C=CCN1C(=O)C(O)(CC(=O)c2ccc(N)cc2)c2ccccc21 (stereo not given) the results were CtBP-E1A inh 0, IL-1B inflam inh -9, DT40 TDP1 CPT inconclusive, TDP1 cell noCPT inconclusive, TDP1 block 1% and Six1-Eya2 inh 6.
CN(Cc1ccccc1F)C(=O)c1cccc(NC(=O)CC2SC(N3CCCCC3)=NC2=O)c1 (stereo not given) was read as CtBP-E1A inh -6, IL-1B inflam inh -1, DT40 TDP1 CPT 18µM*, TDP1 cell noCPT 23µM* and Six1-Eya2 inh 12.
Screening COc1cc(NC(=O)COc2cc(C)cc3oc(=O)cc(C)c23)cc(OC)c1OC returned CtBP-E1A inh 0, IL-1B inflam inh inconclusive, DT40 TDP1 CPT -20%, TDP1 cell noCPT inconclusive and Six1-Eya2 inh 4.
For Cn1cnnc1SCC(=O)N1c2ccccc2-c2c(ssc2=S)C1(C)C the results were TDP1 block 5%.
Screening Cc1ccc2nc(Cl)c3cc(C(=O)N4CCCC(C)C4)sc3c2c1 (stereo not given) returned DT40 TDP1 CPT inconclusive, TDP1 cell noCPT inconclusive and TDP1 block 1%.
For CCCCCCNS(=O)(=O)c1ccc(Cl)s1 the results were CtBP-E1A inh 23, IL-1B inflam inh 1, DT40 TDP1 CPT -15%, TDP1 cell noCPT inconclusive, TDP1 block 2% and Six1-Eya2 inh 21.
`Cc1cccc(Cn2c(SCc3ccc(C(=O)NC4CCCCC4)cc3)nc3ccncc32)c1` gave DT40 TDP1 CPT -9%, TDP1 cell noCPT -19% and TDP1 block -2%.
`COC(=O)Nc1sc2c(c1C(N)=O)CCCCCC2` gave CtBP-E1A inh 5, IL-1B inflam inh -7, DT40 TDP1 CPT 16µM*, TDP1 cell noCPT 21µM*, TDP1 block 1% and Six1-Eya2 inh -1.
Screening CCc1ccc(S(=O)(=O)c2nnn3c2nc(N(C)Cc2ccccc2)c2cc(Cl)ccc23)cc1 returned DT40 TDP1 CPT -3%, TDP1 cell noCPT -7% and TDP1 block -1%.
Oc1c(CN2CCCCC2)cc(Br)c2cccnc12 was read as CtBP-E1A inh -92*, IL-1B inflam inh 106, DT40 TDP1 CPT 5.2µM*, TDP1 cell noCPT 5.2µM*, TDP1 block 9% and Six1-Eya2 inh -91*.
For CCCCN(C)CCNC(=O)c1cc(-c2cccnc2)nc2ccc(S(=O)(=O)N3CCC(C)CC3)cc12 the results were CtBP-E1A inh -8, IL-1B inflam inh -14, DT40 TDP1 CPT inconclusive, TDP1 cell noCPT 15µM*, TDP1 block 7% and Six1-Eya2 inh -5.
Cc1csc(NC(=O)C(Cc2ccccc2)n2cccc2)n1 (stereo not given) was read as CtBP-E1A inh -24, IL-1B inflam inh -18, DT40 TDP1 CPT 29µM*, TDP1 cell noCPT inconclusive, TDP1 block 5% and Six1-Eya2 inh -16.
